Reference: PubChem BioAssay (EPA / NIEHS)
Where “and” joins values, the source holds several entries; their conditions need not be identical. Equal entries are not always repeated. Results filed as inconclusive are left out. Some structures have more than one record in an assay (separate samples or runs), and their calls can disagree. Calls of active or inactive are those of the source. How the source made its calls, unless noted: active means hit-call score of the fitted dose curve at least 0.9, where 1 is the maximum; inconclusive means response in the unintended direction; inactive means score below 0.9.

Assays:
[1] = target: Cellular tumor antigen p53 (Homo sapiens) (UniProt P04637); assay: TOX21_p53_BLA_p5_ratio: Tox21 HCT-116 p53 Agonism Beta-lactamase Assay, Ratio, Phase 5 (AID 2283599)
Summary of the method: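 HCT-116 p53-bla cells (4000/well) plated 5 h, dosed with compound (217-fold DMSO dilution) for 16 h at 37 C; CCF4-AM substrate 2 h at room temperature. Activity is the 460/530 nm emission ratio (405 nm excitation), fitted in gain-of-signal direction versus DMSO.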

[2] = target: Cellular tumor antigen p53 (Homo sapiens) (UniProt P04637); assay: TOX21_p53_BLA_p4_ratio: Tox21 HCT-116 p53 Agonism Beta-lactamase Assay, Ratio, Phase 4 (AID 2283601)
Summary of the method: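 HCT-116 p53 beta-lactamase reporter cells (4000/well) preincubated 5 h, then compound (217-fold dilution of DMSO stock) for 16 h at 37C. CCF4-AM substrate added 2 h at room temperature; 460/530 nm emission ratio fitted upward versus DMSO.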

[3] = read-out: xenobiotic metabolism (CYP2C9), CYP2C9 (gene 1559); assay: CLD_CYP2C9_6hr: CellzDirect (CLD) Gene Expression Assay for xenobiotic metabolism (CYP2C9) at 6 hours (AID 2283664)
Summary of the method: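 Primary human hepatocytes dosed daily with test chemicals at multiple concentrations; harvested at 6 h. CYP2C9 mRNA induction measured by qNPA chemiluminescence. Gain of signal fitted against 0.2% DMSO vehicle; cytotoxicity annotated from phase-contrast morphology.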

[4] = target: human Androgen Receptor (AR), AR (gene 367) (UniProt P10275); assay: ATG_hAR_XSP1: Attagene TRANS-FACTORIAL Multi-Species (XSP1) HepG2 Assay for human Androgen Receptor (AR) (AID 2283785)
[5] = target: PGR (gene 5241) (UniProt P06401); assay: TOX21_PR_BLA_Followup_Agonist_ratio: Tox21 HEK293 Progesterone Receptor (PR) Agonism Beta-lactamase Follow-Up Assay, Ratio (AID 2283933)
Summary of the method: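 PR-UAS-bla HEK293T cells (GAL4-UAS beta-lactamase reporter) in medium with 2% charcoal-stripped FBS received compounds after 6 hr at 37C, then incubated 16 hr. LiveBLAzer FRET substrate added, 2 hr room temperature; cleaved/uncleaved (ch2/ch1) ratio fitted upward versus DMSO.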

[6] = target: PGR (gene 5241) (UniProt P06401); assay: TOX21_PR_BLA_Followup_Antagonist_ratio: Tox21 HEK293 Progesterone Receptor (PR) Antagonism Beta-lactamase Follow-Up Assay, Ratio (AID 2283934)
Summary of the method: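 PR-UAS-bla HEK293T cells in medium with 2% charcoal-stripped FBS were treated with compounds plus 1 nM (final) promegestone (R5020) for 16 hr at 37C. LiveBLAzer B/G FRET substrate was then added for 2 h at room temperature; signal is cleaved/uncleaved substrate ratio versus DMSO.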

[7] = TOX21_PR_BLA_Followup_Agonist_viability: Viability Assessment in the Tox21 HEK293 Progesterone Receptor (PR) Agonism Beta-lactamase Follow-Up Assay (AID 2283935);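 further: signal loss means lower viability so actives are cytotoxic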
Summary of the method: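 PR-UAS-bla HEK293T cells in 2% charcoal-stripped FBS medium, compound added after 6 hr plating, 16 hr at 37C/5% CO2. After bla FRET read, CellTiter-Glo added; luminescence read after 30 min at room temperature; signal loss marks cytotoxicity.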

[8] = TOX21_PR_BLA_Followup_Antagonist_viability: Viability Assessment in the Tox21 HEK293 Progesterone Receptor (PR) Antagonism Beta-lactamase Follow-Up Assay (AID 2283936);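 further: hits lower the luminescence signal meaning cytotoxicity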
Summary of the method: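 PR-UAS-bla HEK293T cells (3,000/well, 2% charcoal-stripped FBS) given compound plus R5020 agonist, 16 h at 37C. CellTiter-Glo added after bla read, 30 min at room temperature; luminescence loss indicates cytotoxicity.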

[9] = target: PGR (gene 5241) (UniProt P06401); assay: TOX21_PR_LUC_Followup_Agonist: Tox21 HEK293 Progesterone Receptor (PR) Agonism Luciferase Follow-Up Assay (AID 2283937; active means hit-call score of the fitted dose curve at least 0.9, where 1 is the maximum; inactive means score below 0.9)
Summary of the method: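 HEK293-PR-A-luc cells, pre-cultured 5 days in medium with 10% charcoal-stripped FBS, were seeded at 3,000 cells/well, rested 5 h at 37C, then exposed to compounds 16 h at 37C; luciferase read by ONE-Glo luminescence after 30 min.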

[10] = target: PGR (gene 5241) (UniProt P06401); assay: TOX21_PR_LUC_Followup_Antagonist: Tox21 HEK293 Progesterone Receptor (PR) Antagonism Luciferase Follow-Up Assay (AID 2283938);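 further: curve fitted upward as signal gain over DMSO baseline despite antagonist label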
Summary of the method: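 HEK293-PR-A-luc cells, 3,000/well, preincubated 5 h at 37C before compound addition in DMSO; 16 h compound exposure at 37C. ONE-Glo luciferase luminescence read after 30 min at room temperature, fitted relative to DMSO baseline.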

[11] = TOX21_PR_LUC_Followup_Antagonist_viability: Viability Assessment in the Tox21 HEK293 Progesterone Receptor (PR) Antagonism Luciferase Follow-Up Assay (AID 2283940)
Summary of the method: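 HEK293-PR-A-luc cells, precultured 5 days in assay medium with 10% charcoal-stripped FBS, were seeded at 3,000 cells/well, treated with compounds in DMSO for 16 h at 37C, and viability was read as cellular ATP by CellTiter-Glo luminescence.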

[12] = TOX21_PR_LUC_Followup_Agonist_viability: Viability Assessment in the Tox21 HEK293 Progesterone Receptor (PR) Agonism Luciferase Follow-Up Assay (AID 2283941);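 further: loss of signal means cytotoxicity so actives lower viability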
Summary of the method: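 HEK293-PR-A-luc cells, pre-cultured 5 days in 10% charcoal-stripped FBS, were seeded at 3,000 cells/well, rested 5 h at 37C, then given compound in DMSO for 16 h at 37C. Cellular ATP was read by CellTiter-Glo luminescence; signal loss indicates cytotoxicity.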

[13] = tested on: Thyroperoxidase (TPO), gene 54314; assay: CCTE_Simmons_AUR_rTPO: CCTE's Amplex UltraRed Assay for Thyroperoxidase (TPO) Inhibition, Simmons Lab (AID 2283662)
Summary of the method: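 Rat thyroid microsomes (5 ug protein) with 25 uM Amplex UltraRed and 300 uM H2O2 in 200 mM phosphate buffer, 30 min at 37C in dark; fluorescence 544/590 nm. Eight concentrations, 5 nM–87.5 uM final, 0.5% DMSO, triplicate biological replicates.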

[14] = target: Luciferin 4-monooxygenase (Photinus pyralis) (UniProt P08659); assay: CCTE_Simmons_QuantiLum_inhib_2: CCTE's Firefly Luciferase Inhibition Assay, Simmons Lab (AID 2283767)
Summary of the method: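 Recombinant firefly luciferase (5 ng/well, 200 mM potassium phosphate with 1 mg/ml BSA) was exposed to 8 concentrations from 5 nM to 87.5 uM (final, 0.5% DMSO) for 30 min at 37C in the dark. Loss of luminescence versus DMSO was read after injecting D-luciferin/ATP-analogue reagent.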

[15] = TOX21_p53_BLA_p5_viability: Viability Assessment in the Tox21 HCT-116 p53 Agonism Beta-lactamase Assay, Phase 5 (AID 2283600)
Summary of the method: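 HCT-116 p53 beta-lactamase reporter cells, 4000/well, were exposed to compound (pin transfer, 217-fold dilution) for 16 hours at 37C. Cellular ATP was read by CellTiter-Glo luminescence after 30 min at room temperature.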

[16] = CCTE_Harrill_HTTr_Viability_MCF7: CCTE's 6-hour Cell Viability Assessment for the High-Throughput Transcriptomics (HTTr) Platform, in MCF-7 cells cultured in DMEM + 10% fetal bovine serum, Harrill Lab (AID 2284010; active means hit-call score of the fitted dose curve at least 0.9, where 1 is the maximum; inactive means score below 0.9)
Summary of the method: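 Membrane integrity was scored by high-content imaging of propidium iodide dye exclusion after a 6 h exposure across an eight-point dilution series. Data were fitted bidirectionally relative to DMSO as negative control and baseline.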

[17] = CCTE_Harrill_HTTr_Apoptosis_MCF7: CCTE's 6-hour Apoptosis Assessment for the High-Throughput Transcriptomics (HTTr) Platform, in MCF-7 cells cultured in DMEM + 10% fetal bovine serum, Harrill Lab (AID 2284011; active means hit-call score of the fitted dose curve at least 0.9, where 1 is the maximum; inactive means score below 0.9)
Summary of the method: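 MCF-7 cells in DMEM + 10% FBS exposed 6 h to chemicals over an eight-point dilution series. Caspase-3/7 activation imaged by high-content CellEvent Green staining; fitted bidirectionally versus DMSO.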

[18] = CCTE_Harrill_HTTr_CellCount_MCF7: CCTE's Cell Proliferation Assessment for the High-Throughput Transcriptomics (HTTr) Platform, Harrill Lab (AID 2284012);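 further: intended direction is loss of nuclei count meaning fewer cells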
Summary of the method: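 MCF-7 cells were exposed for 6 h to an eight-point dilution series; Hoechst-labeled nuclei were counted by high content imaging. Curves were fitted bidirectionally against DMSO as negative control and baseline, with signal loss indicating reduced cell count.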

Sequence of PGR (gene 5241) (P06401 whole entry, looked up, the tested form may be a part): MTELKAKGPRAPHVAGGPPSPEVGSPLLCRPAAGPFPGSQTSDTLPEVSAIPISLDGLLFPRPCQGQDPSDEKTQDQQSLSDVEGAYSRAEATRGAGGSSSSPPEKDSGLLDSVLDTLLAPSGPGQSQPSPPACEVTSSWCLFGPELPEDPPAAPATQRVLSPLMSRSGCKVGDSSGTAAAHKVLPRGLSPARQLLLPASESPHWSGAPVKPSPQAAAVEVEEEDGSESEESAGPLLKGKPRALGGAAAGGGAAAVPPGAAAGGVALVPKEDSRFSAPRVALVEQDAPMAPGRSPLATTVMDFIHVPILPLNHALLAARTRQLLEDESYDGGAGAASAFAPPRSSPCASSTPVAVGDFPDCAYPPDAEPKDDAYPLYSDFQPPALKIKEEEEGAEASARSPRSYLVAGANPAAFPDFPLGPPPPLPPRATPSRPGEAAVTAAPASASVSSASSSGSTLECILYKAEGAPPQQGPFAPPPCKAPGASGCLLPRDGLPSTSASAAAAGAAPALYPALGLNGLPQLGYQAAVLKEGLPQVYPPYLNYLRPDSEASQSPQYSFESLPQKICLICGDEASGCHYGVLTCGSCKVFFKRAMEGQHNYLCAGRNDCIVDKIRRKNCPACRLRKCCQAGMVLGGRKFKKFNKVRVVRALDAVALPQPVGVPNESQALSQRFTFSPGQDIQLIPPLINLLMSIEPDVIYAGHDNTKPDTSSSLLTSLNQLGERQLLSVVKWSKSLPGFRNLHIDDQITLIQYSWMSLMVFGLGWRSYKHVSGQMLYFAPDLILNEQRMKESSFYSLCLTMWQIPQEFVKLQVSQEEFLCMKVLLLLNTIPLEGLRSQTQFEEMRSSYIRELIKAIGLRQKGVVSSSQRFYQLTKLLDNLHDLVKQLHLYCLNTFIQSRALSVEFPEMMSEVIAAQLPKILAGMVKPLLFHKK
Sequence of Cellular tumor antigen p53 (Homo sapiens) (P04637 whole entry, looked up): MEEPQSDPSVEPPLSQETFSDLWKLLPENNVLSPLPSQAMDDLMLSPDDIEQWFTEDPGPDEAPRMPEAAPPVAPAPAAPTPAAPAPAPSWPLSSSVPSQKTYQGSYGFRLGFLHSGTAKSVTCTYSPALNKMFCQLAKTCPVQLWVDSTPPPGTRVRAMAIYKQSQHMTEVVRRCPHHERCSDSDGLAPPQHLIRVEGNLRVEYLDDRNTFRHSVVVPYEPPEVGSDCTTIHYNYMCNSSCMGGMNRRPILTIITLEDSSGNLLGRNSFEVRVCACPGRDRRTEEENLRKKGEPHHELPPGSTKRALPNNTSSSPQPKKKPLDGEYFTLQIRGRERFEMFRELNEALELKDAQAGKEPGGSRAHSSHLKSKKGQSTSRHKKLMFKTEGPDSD
Sequence of Luciferin 4-monooxygenase (Photinus pyralis) (P08659 whole entry, looked up): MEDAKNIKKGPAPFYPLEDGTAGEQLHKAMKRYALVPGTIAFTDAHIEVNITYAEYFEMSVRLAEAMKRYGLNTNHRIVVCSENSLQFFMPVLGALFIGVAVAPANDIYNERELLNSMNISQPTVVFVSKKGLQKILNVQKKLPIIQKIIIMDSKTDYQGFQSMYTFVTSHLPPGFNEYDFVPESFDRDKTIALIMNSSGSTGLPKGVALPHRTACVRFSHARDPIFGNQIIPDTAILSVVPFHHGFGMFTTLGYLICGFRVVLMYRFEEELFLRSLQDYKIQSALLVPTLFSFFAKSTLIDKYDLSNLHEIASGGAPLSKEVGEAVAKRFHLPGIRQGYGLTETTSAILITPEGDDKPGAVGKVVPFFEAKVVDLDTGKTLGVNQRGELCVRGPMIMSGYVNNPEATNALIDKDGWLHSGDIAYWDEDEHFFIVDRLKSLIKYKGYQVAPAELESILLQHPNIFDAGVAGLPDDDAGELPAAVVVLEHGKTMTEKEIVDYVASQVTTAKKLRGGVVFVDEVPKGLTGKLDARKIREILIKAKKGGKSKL
Sequence of human Androgen Receptor (AR), AR (gene 367) (P10275 whole entry, looked up): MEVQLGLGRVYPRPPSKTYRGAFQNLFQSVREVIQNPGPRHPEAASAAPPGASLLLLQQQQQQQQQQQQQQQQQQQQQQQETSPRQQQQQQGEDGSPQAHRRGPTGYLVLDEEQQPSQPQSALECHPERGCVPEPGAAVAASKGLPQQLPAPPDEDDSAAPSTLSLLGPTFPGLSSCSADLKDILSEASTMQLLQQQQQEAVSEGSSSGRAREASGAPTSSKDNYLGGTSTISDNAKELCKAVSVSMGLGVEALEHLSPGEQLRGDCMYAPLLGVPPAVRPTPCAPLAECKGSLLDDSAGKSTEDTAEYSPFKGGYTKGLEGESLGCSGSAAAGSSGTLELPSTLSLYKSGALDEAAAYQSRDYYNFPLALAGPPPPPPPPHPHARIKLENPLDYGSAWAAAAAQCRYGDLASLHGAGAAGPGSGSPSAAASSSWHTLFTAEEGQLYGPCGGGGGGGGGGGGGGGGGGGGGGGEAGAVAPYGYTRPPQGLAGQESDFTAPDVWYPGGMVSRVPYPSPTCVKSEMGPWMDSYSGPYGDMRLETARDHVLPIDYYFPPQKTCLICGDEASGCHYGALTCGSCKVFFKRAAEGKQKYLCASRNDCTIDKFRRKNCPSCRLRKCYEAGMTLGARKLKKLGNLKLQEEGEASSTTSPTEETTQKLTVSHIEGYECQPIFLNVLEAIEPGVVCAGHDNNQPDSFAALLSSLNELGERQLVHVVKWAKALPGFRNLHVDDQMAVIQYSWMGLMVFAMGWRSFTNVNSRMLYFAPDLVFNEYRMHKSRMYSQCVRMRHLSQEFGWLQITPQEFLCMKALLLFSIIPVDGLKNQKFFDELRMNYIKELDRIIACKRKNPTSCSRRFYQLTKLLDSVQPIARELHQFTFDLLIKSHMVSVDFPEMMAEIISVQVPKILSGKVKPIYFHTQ

## CCCCCCCCCCn1cc[n+](C)c1
[1]
  AC50: 15.5 µM (active)
  outcome: inactive
[2]
  AC50: 45.6 µM (active) and 21.5 µM (active) and 46 µM (active)
  outcome: inactive

## ClC(Cl)C(Cl)Cl
[1]
  outcome: inactive

## CC1(C)C(C=C(Cl)Cl)C1C(=O)OCc1cccc(Oc2ccccc2)c1 (centres undefined)
[3]
  outcome: inactive
[4]
  outcome: inactive

## Nc1ccc(Cl)cc1C(=O)c1ccccc1F
[5]
  outcome: inactive
[6]
  AC50: 17.3 µM (active)
[7]
  outcome: inactive
[8]
  outcome: inactive
[9]
  outcome: inactive
[10]
  outcome: inactive
[11]
  outcome: inactive
[12]
  outcome: inactive

## C[C@]12CC[C@H]3[C@@H](CCC4=CC(=O)CC[C@@]43C)[C@@H]1CC[C@@H]2O
[2]
  outcome: inactive

## CCCCCCCCCC(=O)O[C@H]1CC[C@H]2[C@@H]3CCC4=CC(=O)CC[C@]4(C)[C@H]3CC[C@]12C
[1]
  outcome: inactive
[2]
  outcome: inactive

## C[C@]12Cc3cn[nH]c3C[C@@H]1CC[C@@H]1[C@@H]2CC[C@@]2(C)[C@H]1CC[C@]2(C)O
[5]
  AC50: 6.44 µM (active)
[6]
  outcome: inactive
[7]
  outcome: inactive
[8]
  outcome: inactive
[9]
  AC50: 3.48 µM (active)
[10]
  outcome: inactive
[11]
  outcome: inactive
[12]
  outcome: inactive

## NC1CCC(CC2CCC(N)CC2)CC1 (centres undefined)
[1]
  outcome: inactive

## CCN(Cc1ccc(Cl)nc1)/C(=C/[N+](=O)[O-])NC
[1]
  outcome: inactive
[2]
  outcome: inactive

## CCN(CC)CCc1c[nH]c2ccccc12
[2]
  outcome: inactive

## COc1ccn(C)c(=O)c1C#N
[13]
  outcome: inactive
[14]
  outcome: inactive

## O=C1Nc2ccc(Cl)cc2C(c2ccccc2Cl)=NC1O (centres undefined)
[15]
  outcome: inactive
[2]
  outcome: inactive

## COCCOC(C)=O
[16]
  outcome: inactive
[17]
  outcome: inactive
[18]
  outcome: inactive

## [Cl-].[Cl-].[Cl-].[Gd+3]
[16]
  outcome: inactive
[17]
  outcome: inactive
